The supplement of paper PMC12350171
Counter-ions that a name gives are not always drawn. A number with no mark means an inactive call.

Experiments:
Conditions in all cases: 20 µM
[1] = tested on: Salmonella enterica typhimurium; assay: growth AUC normalised to DMSO control (fraction of control); higher = less growth inhibition, active = hit call of the paper
Summary of the method: (§1)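 For the AUC endpoint, growth curves were integrated by the trapezoidal rule up to the exponential-to-stationary transition and normalised to DMSO controls on the same plate. The curves came from OD578 readings taken hourly for 24 h, in three biological replicates. Pathogens had been passaged anaerobically twice and inoculated at an OD578 of 0.01 into pre-reduced mGAM plates carrying 20 μM compound and 1% DMSO, sealed with breathable membranes. Medium for Haemophilus parainfluenzae also contained hemin and NAD.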

[2] = tested on: Shigella flexneri; assay: as above
Summary of the method: as §1

[3] = tested on: Vibrio cholerae; assay: as above
Summary of the method: as §1

[4] = tested on: Yersinia pseudotuberculosis; assay: as above
Summary of the method: as §1

[5] = tested on: P. vulgatus RND KO; assay: growth AUC normalised to DMSO control (median) (fraction of control); higher = less growth inhibition, active = hit call of the paper
Summary of the method: (§2)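 Area under the growth curve, calculated by the trapezoidal rule up to entry into stationary phase, was normalised to vehicle wells on the same plate. Strains had been passaged twice overnight without oxygen and then grown in mGAM in 96-well plates from OD578 0.01, each with an approved-drug library compound at 20 μM in 1% DMSO. OD578 was read hourly over 24 h in an anaerobic incubator, and the median of three biological replicates is given.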

[6] = tested on: P. vulgatus WT; assay: as above
Summary of the method: as §2

[7] = tested on: S. enterica typhimurium WT; assay: as above
Summary of the method: as §2

[8] = tested on: S. enterica typhimurium tolC KO; assay: as above
Summary of the method: as §2
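For growth AUC normalised to DMSO control (median) in this document: active when median AUC fell below 0.1.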

Row | Structure (SMILES) | growth AUC normalised to DMSO control [1] | growth AUC normalised to DMSO control [2] | growth AUC normalised to DMSO control [3] | growth AUC normalised to DMSO control [4] | growth AUC normalised to DMSO control [5] | growth AUC normalised to DMSO control [6] | growth AUC normalised to DMSO control [7] | growth AUC normalised to DMSO control [8]
1 | c1ccc(CN(CC2=NCCN2)c2ccccc2)cc1 [Antazoline hydrochloride] | 0.999 | 1.01 | 1.01 | 1 | 1.03 | 1.05 | 0.996 | 1
2 | Cn1c(=O)c2c(ncn2CC(O)CO)n(C)c1=O (stereo not given) [Diprophylline] | 0.986 | 0.996 | 0.971 | 1 | 1 | 0.989 | 0.991 | 0.998
3 | Nc1ccc(S(=O)(=O)NC(=O)c2ccccc2)cc1 [Sulfabenzamide] | 1.02 | 1.03 | 1.06 | 1.04 | 1.05 | 1.1 | 1 | 1.01
4 | CN1C(C(=O)Nc2ccccn2)=C(O)c2ccccc2S1(=O)=O [Piroxicam] | 0.973 | 0.995 | 0.892 | 1.01 | 1.01 | 1.04 | 1.01 | 0.977
5 | CC1(C)O[C@@H]2C[C@H]3[C@@H]4C[C@H](F)C5=CC(=O)C=C[C@]5(C)[C@@]4(F)[C@@H](O)C[C@]3(C)[C@]2(C(=O)CO)O1 [Fluocinolone acetonide] | 1 | 1.01 | 1.02 | 1 | 0.975 | 0.967 | 1 | 0.993
6 | COc1ccc([C@@H]2Sc3ccccc3N(CCN(C)C)C(=O)[C@@H]2OC(C)=O)cc1 [Diltiazem hydrochloride] | 0.998 | 0.969 | 1 | 1.01 | 0.99 | 1 | 0.995 | 0.973
7 | CC(=O)N(O)CCCCCNC(=O)CCC(=O)N(O)CCCCCNC(=O)CCC(=O)N(O)CCCCCN [Deferoxamine mesylate] | 1.03 | 1.03 | 1.03 | 1 | 1.04 | 1.07 | 0.998 | 1
8 | CC1CNc2c(cccc2S(=O)(=O)N[C@@H](CCCNC(=N)N)C(=O)N2CC[C@@H](C)C[C@@H]2C(=O)O)C1 (stereo not given in full) [Argatroban] | 1 | 1.03 | 1 | 1.02 | 1.03 | 1.06 | 1.01 | 0.996
9 | Cc1cnc(C(=O)NCCc2ccc(S(=O)(=O)NC(=O)NC3CCCCC3)cc2)cn1 [Glipizide] | 1.01 | 0.984 | 1.01 | 1.01 | 1.04 | 0.998 | 1.01 | 0.996
10 | COc1cc(-c2ccc(=O)[nH]n2)ccc1OC(F)F [Zardaverine] | 0.99 | 0.999 | 0.955 | 0.998 | 1 | 1.02 | 0.995 | 0.997
11 | CCc1c(C)[nH]c2c1C(=O)C(CN1CCOCC1)CC2 (stereo not given) [Molindone hydrochloride] | 1 | 1.02 | 1.04 | 1.01 | 1.03 | 1.05 | 1.02 | 1.01
12 | OCCN1CCN(CC/C=C2/c3ccccc3Sc3ccc(Cl)cc32)CC1 [Zuclopenthixol dihydrochloride] | 0.996 | 0.972 | 0.946 | 0.998 | 0.928 | 0.962 | 0.992 | 0.887
13 | CCOC(=O)C(C)(C)Oc1ccc(Cl)cc1 [Clofibrate] | 1.03 | 1.01 | 1.03 | 1.02 | 1.03 | 1.04 | 1 | 0.991
14 | Nc1ccc(S(=O)(=O)Nc2ncccn2)cc1 [Sulfadiazine] | 0.989 | 0.974 | 1 | 0.987 | 0.996 | 0.995 | 0.986 | 1
15 | O=P(O)(O)C(Cl)(Cl)P(=O)(O)O [Clodronate disodium] | 0.986 | 0.993 | 0.964 | 0.991 | 1 | 1.01 | 0.997 | 0.986
16 | CC(=O)N[C@@H](CC(C)C)C(=O)O [N-Acetyl-L-leucine] | 1.04 | 1.01 | 1.03 | 1 | 0.99 | 0.997 | 0.999 | 0.996
17 | CC(=O)N[C@@H](CC(=O)O)C(=O)N[C@@H](CCC(=O)O)C(=O)O [Spaglumic acid] | 1.03 | 1.01 | 1.02 | 1.02 | 1.01 | 1.04 | 1.01 | 1
18 | CC(C)(C)NC(=O)[C@@H]1C[C@@H]2CCCC[C@@H]2CN1C[C@@H](O)[C@H](Cc1ccccc1)NC(=O)[C@H](CC(N)=O)NC(=O)c1ccc2ccccc2n1 [Saquinavir mesylate] | 1.01 | 1.02 | 1.04 | 1.03 | 0.859 | 0.89 | 1.02 | 1
19 | CC(C(=O)O)c1cccc(Oc2ccccc2)c1 (stereo not given) [Fenoprofen calcium salt dihydrate] | 0.995 | 0.924 | 0.945 | 0.987 | 0.99 | 0.983 | 1 | 0.995
20 | C[C@H](CCC(=O)O)[C@H]1CC[C@H]2[C@@H]3[C@@H](O)C[C@@H]4C[C@H](O)CC[C@]4(C)[C@H]3CC[C@]12C [Urosiol] | 0.971 | 1.02 | 1.04 | 1.01 | 1.02 | 1.02 | 1 | 1.01
21 | CC1=C(C(=O)O)N2C(=O)[C@@H](NC(=O)[C@H](N)c3ccc(O)cc3)[C@H]2SC1 [Cefadroxil] | 0.979 | 0.937 | 0.967 | 0.997 | 1.01 | 1 | 0.996 | 0.982
22 | CC(=O)N[C@@H](CS)C(=O)O [Acetylcysteine] | 1.03 | 1.06 | 1.05 | 1.04 | 1.07 | 1.06 | 1.01 | 0.991
23 | COC(=O)Nc1nc2ccc(SC(C)C)cc2[nH]1 [Methiazole] | 1.01 | 1 | 0.999 | 1.01 | 0.992 | 1.04 | 0.997 | 0.994
24 | CCC1(C)CC(=O)NC1=O (stereo not given) [Ethosuximide] | 1.02 | 1.02 | 1.03 | 0.999 | 1.02 | 1.05 | 1 | 0.963
25 | O=C(NCCNCC(O)COc1ccc(O)cc1)N1CCOCC1 (stereo not given) [Xamoterol hemifumarate] | 0.969 | 0.945 | 0.98 | 0.993 | 0.991 | 0.982 | 1.01 | 0.99
26 | COC(=O)C1=C(C)NC(C)=C(C(=O)OC)C1c1ccccc1[N+](=O)[O-] [Nifedipine] | 1 | 0.997 | 0.971 | 1 | 0.987 | 0.996 | 1.01 | 0.994
27 | CCCCNc1c(C(=O)OCC)c(C)nc2c1cnn2CC [Tracazolate hydrochloride] | 1 | 1.03 | 1.04 | 0.996 | 0.978 | 0.983 | 0.999 | 0.952
28 | CN[C@H](CC(C)C)C(=O)N[C@H]1C(=O)N[C@@H](CC(N)=O)C(=O)N[C@H]2C(=O)N[C@H]3C(=O)N[C@H](C(=O)N[C@H](C(=O)O)c4cc(O)cc(O)c4-c4cc3ccc4O)[C@H](O)c3ccc(c(Cl)c3)Oc3cc2cc(c3O[C@@H]2O[C@H](CO)[C@@H](O)[C@H](O)[C@H]2O[C@H]2C[C@](C)(N)[C@H](O)[C@H](C)O2)Oc2ccc(cc2Cl)[C@H]1O [Vancomycin hydrochloride] | 0.986 | 0.984 | 1.01 | 0.981 | 0.014 (active) | 0.0118 (active) | 0.996 | 0.996
29 | CN(C)CCOC1=Cc2ccccc2Sc2ccc(Cl)cc21 [Zotepine] | 1.01 | 1 | 0.877 | 1 | 0.935 | 0.874 | 1.01 | 0.959
30 | O=C(O)c1ccccc1C(=O)Nc1ccc(S(=O)(=O)Nc2nccs2)cc1 [Phthalylsulfathiazole] | 1.01 | 1.01 | 1.03 | 0.997 | 1.03 | 1.03 | 0.993 | 0.998
